# A selection: hits, their analogues and other compounds. The true share with any hit is near 0.45%.
# FMDV RLuc: Primary qHTS Assay for Foot and Mouth Disease Virus Antivirals against NCGC Sytravon and CBC Compound Libraries: Renilla Luciferase Signal. AID 1745857, 2022. 120,000 tested, 0.32% active. FMDV replicon cells, Renilla luciferase signal. Potency, µM (series often up to 57.5 µM), for inactives: at the top dose activity change, negative = inhibition, most hits filed as inhibitors; further: nearly all actives have a fitted effect of over 55% in size
# FMDV antiviral: Primary qHTS Assay for Foot and Mouth Disease Virus Antivirals against NCGC Sytravon and CBC Compound Libraries: Firefly Luciferase Signal. FMDV antiviral cell assay, firefly luciferase signal. 120,000 tested, 0.23% active. Potency, µM (series often up to 57.5 µM), for the others: top-dose activity change, negative = inhibition, most hits filed as inhibitors; further: nearly all actives have a fitted effect of over 60% in size
# The depositor's hits bear a star; ? = inconclusive; [ ] = another dose, or the depositor's remark. The call rests on the fitted dose curve. On the % scale 0 is the no-effect control and ±100 the full control effect; potency means the concentration at half of the fitted maximal effect.
SMILES,FMDV RLuc,FMDV antiviral
Cc1nc2ccccc2c(=O)n1-c1ccc(NC(=O)c2cccc([N+](=O)[O-])c2)cc1,-21.6%,7.0%
CC(=O)N1CCCc2ccc(NC(=O)c3ccc(OC(C)C)cc3)cc21,-4.1%,?
CCC1CCCCN1S(=O)(=O)c1ccc(NC(=O)c2snnc2C)cc1 (stereo not given),?,17.8µM*
CCCCCCC(=O)Nc1c(C)cccc1C,4.7%,-1.2%
Cc1cc(-c2ccco2)n[nH]1,-6.8%,56.8%
CN(CC(=O)N(C)C1CCCc2ccccc21)c1ncnc2nc[nH]c12 (stereo not given),-15.6%,-11.4%
CNc1snc(C)c1C(=O)OCc1csc(-c2ccc(F)cc2)n1,0.708µM*,?
Cc1ccc(NC(=O)C2CCCN(c3cnc4ccccc4n3)C2)c(C)c1 (stereo not given),3.1%,14.4%
Cc1c(OS(C)(=O)=O)ccc2c3c(c(=O)oc12)CCCC3,17.8%,19.3%
CCOc1cc(OCC)cc(C(=O)Nc2ccc(N3CCN(C(=O)c4ccccc4C)CC3)cc2)c1,-6.7%,-6.9%
CCN(CC)c1cc(C)nc(Nc2ccc(NC(=O)CCCc3ccccc3)cc2)n1,31.6µM*,?
CCc1ccccc1N(C(C)=O)c1nc(COc2ccccc2C(N)=O)cs1,1.8%,-1.7%
CN(CC(=O)Nc1ccc(OC(F)(F)F)cc1)C(=O)c1n[nH]c2ccccc12,-3.1%,10.9%
Fc1ccccc1-c1ccc(CNCC2CCNCC2)o1,-28.2%,-8.5%
CCOc1ccccc1CNCc1c(C(=O)O)n(Cc2ccccc2)c2cc(OC)ccc12,1.4%,-20.5%
Cc1sc2nc(C(C)Sc3nnnn3C(C)(C)C)[nH]c(=O)c2c1C (stereo not given),-2.7%,0.0%
O=C(Nc1nc2c(s1)CCCCC2)c1ccc(Cl)cc1,10µM*,-26.3%
CCc1ccc(OCc2nnc(SCc3cc(=O)c4ccccc4[nH]3)n2CC)cc1,15.8µM*,?
Cc1cc(C)cc(Nc2cc(C(=O)NCCCN(C)C3CCCCC3)c3ccccc3n2)c1,-5.2%,-14.6%
CC(C)OC(=O)CSc1nc2c(c(=O)[nH]c(=O)n2C)n1C,46.0%,89.1%
Cc1cc(N(C)C)nc(Nc2ccc(NC(=O)Nc3ccc(F)cc3)cc2)n1,-7.3%,23.5%
CNC(=O)c1cccc(OCc2coc(-c3cccc(F)c3)n2)c1,12.6µM*,-15.6%
CCc1c(C(=O)Nc2ccccc2C#N)csc1C,12.2%,13.9%
COc1ccc(C2=C(C=O)C(c3ccccc3)c3ccccc3O2)cc1 (stereo not given),22.0%,1.4%
O=C(Nc1ccc(F)cc1Cl)c1nc2ccccc2nc1N1CCCCC1,-5.6%,-3.0%
SMILES,FMDV RLuc,FMDV antiviral
COC(=O)c1cc(-c2ccccn2)nc2ccccc12,-12.1%,7.2%
COc1ccc(C(=O)Nc2nc(-c3nnn(-c4ccc(F)cc4F)c3C)ns2)cc1,15.2%,43.3%
CCOc1ccc(NC(=O)c2ccc3c(c2)NC(=O)CS3)cc1OC,10.8%,15.0%
Cc1ccc(S(=O)(=O)N2CCc3cc(C(=O)Nc4ccc(C(F)(F)F)cc4)ccc32)cc1,135.8%,1.8%
COc1ccc(CNc2cc(-c3ccc(OC)cc3)nc3nncn23)cc1,-20.9%,-16.8%
CCn1c(C)c(C(=O)NCc2ccccc2)c2cc(OC)ccc21,39.7%,16.7%
Clc1cccc(N2CCN(c3ncnc4c3nc3n4CCCC3)CC2)c1,?,0.0%
C(#CCn1c2ccccc2c2ccccc21)CN1CCOCC1,17.4%,0.0%
CN1CCc2c(c(N3CCOCC3)nc3sc(C(=O)Nc4ccccc4)c(N)c23)C1,-3.2%,177.0%
C=C(C)COc1ccc2c(C)c(CC(=O)NCCc3ccc(S(N)(=O)=O)cc3)c(=O)oc2c1,3.55µM*,3.98µM*
Cc1cc(C)cc(Nc2cc(C)nc3nncn23)c1,33.2%,36.2%
C[N+]1(CC#Cc2ccccc2)CCC(c2ccccc2)(c2ccccc2)CC1,-22.4%,-16.1%
Cc1cccc(C(=O)NC(C)C(=O)OC(C)C(N)=O)c1 (stereo not given),-27.2%,7.9%
COc1ccc(-c2nc(CNS(=O)(=O)c3ccc(F)cc3)cs2)cc1,-5.0%,-4.8%
O=S(=O)(Cc1ccc(F)cc1)Cc1nc2ccccc2s1,20.8%,99.8%
CCCCCOc1ccc(C(=O)O)cc1,12.2%,0.0%
O=C(CN1Cc2ccccc2C1=O)Nc1ccc(S(=O)(=O)N2CCCCCC2)cc1,-2.2%,-14.2%
Cc1nc2ccccc2nc1SCC(=O)N(C)C(C)c1ccc(F)cc1 (stereo not given),35.5µM*,28.2µM*
Cc1occc1C(=O)N(Cc1cccs1)C1CC1,-2.0%,0.0%
CC(C)(C)c1ccc(NC(=O)c2ccc(CN3CCCC3=O)cc2)cc1,22.4µM*,?
Cc1ccc(C)c(N2CCN(C(=O)C3CCN(c4nnc(-n5c(C)ccc5C)s4)CC3)CC2)c1,11.2µM*,?
Cc1nc2nncn2c(NCc2ccc(F)cc2)c1C,8.91µM*,?
NC(=O)Cc1csc(NC(=O)CCc2ncc(-c3ccccc3)o2)n1,-4.3%,18.4%
O=C(Nc1ccc(C23CC4CC(CC(C4)C2)C3)cc1)c1cccc(Cl)c1,-1.9%,0.355µM*
O=C(Nc1nc(C23CC4CC(CC(C4)C2)C3)cs1)c1ccc(=O)[nH]c1,-8.8%,10.4%
SMILES,FMDV RLuc,FMDV antiviral
O=C(CCc1c[nH]c2ccccc12)Nc1cccc(Cl)c1,25.2%,149.1%
CCCCOc1ccc(C(=O)C(CCC(CNC(C)(C)C)C(=O)c2ccc(OCCCC)cc2)CNC(C)(C)C)cc1 (stereo not given),28.2µM*,?
CS(=O)(=O)N1CCN(C(=O)CNc2cc(Cl)ccc2F)CC1,4.3%,17.1%
CCOc1ccc(CN2CCN(Cc3ccc4c(c3)c3ccccc3n4CC)CC2)cc1,?,22.2%
Cc1csc2nc(-c3cccc(NC(=O)c4ccccc4F)c3)cn12,20.1%,115.8%
O=C(CSc1ccc(N2CCC(C(=O)N3CCCCC3)CC2)nn1)Nc1ccc2c(c1)CCC2,3.16µM*,3.98µM*
O=C(/C=C/N1CCC(Cc2ccccc2)CC1)C(F)(F)F,?,-16.2%
COc1ccc(C(=O)N2CCC(c3nc4ccccc4s3)CC2)cc1Cl,?,28.2µM*
CC(=O)N1c2ccccc2C(=O)C1N1CCN(c2cccc(C(F)(F)F)c2)CC1 (stereo not given),-16.7%,-21.8%
CCOC(=O)Cn1nc(C)c(NC(=O)COc2ccccc2)c1C,10.9%,17.1%
O=C(CCCCl)Nc1ncc(Cc2cccc(Cl)c2)s1,12.3%,0.0%
CC(C)(C)C(=O)Nc1ccc2oc(-c3ccc(F)cc3)nc2c1,-3.2%,?
CCCCc1ccc(NC(=O)c2ccc3c(c2)CCN3S(=O)(=O)CC)cc1,25.1µM*,8.91µM*
CCOc1cc(C#N)c(NC(=O)c2ccc(C(C)(C)C)cc2)cc1OCC,16.3%,18.2%
O=C(Nc1ccc(Br)cc1)c1cccc(S(=O)(=O)N2CCc3ccccc32)c1,3.98µM*,31.6µM*
O=C(O)C1=CC(/C=C/c2ccccc2)n2ncc(C(=O)Nc3ccc(F)cc3)c2N1 (stereo not given),2.2%,18.4%
Cc1ccc(-c2csc(NC(=O)c3cnc4c(cnn4C(C)C)c3)n2)cc1C,?,11.2µM*
COC(=O)C1CN(Cc2ccc(OC)cc2)CCS(=O)(=O)N1Cc1ccc(C(F)(F)F)cc1 (stereo not given),?,31.6µM*
COc1cc(OC)c(NC(=O)NCc2ccc3c(c2)CCN3C(=O)c2ccccc2)cc1Cl,22.4µM*,0.0%
CC1OC(OC2CCC3(C=O)[C@H]4CCC5(C)C(C6=CC(=O)OC6)CCC5(O)[C@@H]4CCC3(O)C2)CC(O)C1O (stereo not given in full),0.282µM*,?
CCn1c2c(c(=O)n3ncc(C(=O)N4CCN(c5ccc(C(C)=O)cc5)CC4)c13)CN(Cc1ccc(OC)cc1)CC2,22.4µM*,?

# Assay outcomes from PubChem.
